In PubChem BioAssay (NCI):
About 83,000 compounds went through this panel and 20% of them were active in at least one assay; those are over-represented in the sample as a whole.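 Activity criterion: percent growth below 10, measured after cells in 96-well plates were exposed to a single compound concentration for 48 hours.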 Unmarked numbers belong to inactive results. Active and inactive are the calls of the source.

Assays:
Assay in all cases: NCI-60 one-dose screen, 48 h (100 = growth as untreated, 0 = no growth, -100 = all killed)
NCI-H23 lung = details: 10 µM unless noted
NCI-H226 lung = details: 10 µM unless noted
NCI-H322M lung = details: 10 µM unless noted
HOP-62 NSCLC = details: 10 µM unless noted
NCI-H460 lung = details: 10 µM unless noted
A549/ATCC NSCLC = details: 10 µM unless noted
786-0 renal = details: 10 µM unless noted
COLO 205 colon = details: 10 µM unless noted
DU-145 prostate = details: 10 µM unless noted
K-562 leukemia = details: 10 µM unless noted
MALME-3M melanoma = details: 10 µM unless noted
MDA-MB-231 breast = details: 10 µM unless noted
SF-268 CNS = details: 10 µM unless noted
SF-295 CNS = details: 10 µM unless noted
SF-539 CNS = details: 10 µM unless noted
UACC-257 melanoma = details: 10 µM unless noted
M14 melanoma = details: 10 µM unless noted
RXF 393 renal = details: 10 µM unless noted
HOP-92 NSCLC = details: 10 µM unless noted
NCI-H522 lung = details: 10 µM

Compound | growth (NCI-H23 lung) | growth (NCI-H226 lung) | growth (NCI-H322M lung) | growth (HOP-62 NSCLC) | growth (NCI-H460 lung) | growth (A549/ATCC NSCLC) | growth (786-0 renal) | growth (COLO 205 colon) | growth (DU-145 prostate) | growth (K-562 leukemia) | growth (MALME-3M melanoma) | growth (MDA-MB-231 breast) | growth (SF-268 CNS) | growth (SF-295 CNS) | growth (SF-539 CNS) | growth (UACC-257 melanoma) | growth (M14 melanoma) | growth (RXF 393 renal) | growth (HOP-92 NSCLC) | growth (NCI-H522 lung)
NC(=O)c1cc(Cl)ccc1NC(=O)c1ccccc1-c1ccccc1 | 39.9% | 57.7% | 30% | 39% | 13.2% | 35.6% | 26.6% | -14.1% (active) | -8.79% (active) | 11.5% | 30.4% | 29.4% | 54.1% | 8.66% (active) | -12.5% (active) | 68.6% | -24% (active) | – | – | –
CCOC(=O)/C(=C/CC/C(C)=C/CC/C(C)=C/CCc1ccoc1)CC(=O)N1CCCCC1 | 66.4% | 73% | -91.8% (active) | 86% | -56.4% (active) | 5.91% (active) | 86.3% | 1.9% (active) | 62.8% | 18.1% | 15.2% | -21.9% (active) | 66.4% | 33% | 76.3% | 12.7% | 31.4% | 77.8% | – | –
Cc1ccc(-c2csc(N)n2)cc1 | 102% | 97.4% | 107% | – | 102% | – | 98.3% | 115% | 123% | 94.4% | 124% | 96.6% | 101% | 110% | 102% | 79.9% | 102% | 110% | 70.7% | 98.8%
CCN(CC)CCOCC[C@H]1CC[C@H]2[C@@H]3[C@H](C)Cc4cc(OS(N)(=O)=O)ccc4[C@H]3CC[C@]12C | -87.4% (active) | -61.9% (active) | -24.9% (active) | – | -85.2% (active) | -90.2% (active) | -99.6% (active) | -78.5% (active) | -58.6% (active) | -63.8% (active) | -67.5% (active) | -67.3% (active) | -80.2% (active) | -65% (active) | -96.1% (active) | – | -97.1% (active) | – | -88.2% (active) | –
NS(=O)(=O)c1ccc(N2CC(c3nc4ccccc4[nH]3)CC2=O)cc1 (configuration not stated) | 90.3% | 97.1% | 88.9% | 85.4% | 100% | 99.5% | 102% | 101% | 109% | 97.2% | 92.9% | 85.4% | 96.1% | 99.9% | 96.6% | 109% | 96.9% | – | – | –
O=C(/C=C/c1ccc([N+](=O)[O-])cc1)c1ccc2c3c(cccc13)CC2 | 67.9% | 66.9% | 78.4% | – | 38.4% | – | 83.9% | 49% | 38.7% | 44.8% | 79.7% | 81.4% | 80.9% | -17.9% (active) | 33.1% | 3.27% (active) | – | – | 55% | 70.4%
COc1cc(NC(C)CCCN)c2nc(C)ccc2c1Oc1ccc(F)cc1 (configuration not stated) | 84.8% | 84.9% | 37.4% | – | 73.8% | 90% | 65.9% | -45.1% (active) | 99.9% | 35.9% | 71.7% | 61.5% | 80.7% | – | 87.5% | 65.7% | 62.3% | 69.3% | 50.3% | –
O=C(Oc1ccccc1)C(Br)C(Br)c1ccccc1 (configuration not stated) | 112% | 107% | 179% | – | 109% | 91.9% | 98.3% | 49.4% | -38.7% (active) | -44.2% (active) | – | 101% | 78.7% | 130% | 110% | 93.9% | – | 98.2% | 81.6% | –
c1ccc(COc2ccc(Nc3ncnc4c3cnn4-c3ccccc3)cc2)cc1 | 109% | 103% | 84.1% | – | 93.7% | 104% | 100% | 107% | 104% | 90.3% | 92.8% | 101% | 108% | 107% | 99.6% | 121% | 101% | 102% | 98.8% | –
CCCCCc1c(C)[nH]c(/C=C2\N=C(c3ccc[nH]3)C=C2Oc2ccc(Cl)cc2)c1C | -46.3% [100 µM] (active) | 11.9% [100 µM] | 20.5% [100 µM] | – | 2.82% [100 µM] (active) | -51.5% [100 µM] (active) | -18.2% [100 µM] (active) | -85.5% [100 µM] (active) | 3.42% [100 µM] (active) | 0.896% [100 µM] (active) | -59.3% [100 µM] (active) | -38.7% [100 µM] (active) | -72.6% [100 µM] (active) | -72.9% [100 µM] (active) | – | -25.4% [100 µM] (active) | -88.5% [100 µM] (active) | -2.91% [100 µM] (active) | -10.7% [100 µM] (active) | –
Cc1ccc(S(=O)(=O)NCCN2c3nc4ccccc4cc3Sc3cc4ccccc4nc32)cc1 | 56.9% | 65.6% | 91.7% | – | 70.8% | – | 61.9% | 113% | – | 87.9% | 128% | 36.8% | 52.4% | 93.8% | 11.7% | 54.7% | 77.4% | – | 15.7% | 52.8%
C=C1CCC2C(C)(COC(=O)CC)C(OC(=O)CC)CCC2(C)C1C/C=C1/C(=O)OCC1OC(=O)CC (configuration not stated) | 57.4% | -18.3% (active) | 75.6% | – | 79.6% | 46.1% | -97.4% (active) | -28.1% (active) | 28.9% | 2.81% (active) | 2.98% (active) | -29.6% (active) | 39.4% | 56.7% | -64.3% (active) | 0.936% (active) | -76.8% (active) | -97.5% (active) | -9.73% (active) | –
COc1ccc(-n2cnc3cc(C(=O)N4CCCCC4)ccc32)cc1 | 95.5% | 95.3% | 102% | – | 101% | 103% | 100% | 105% | 111% | 99.4% | 97% | 96.4% | 105% | 97.9% | 98.1% | 101% | 101% | – | 95.3% | –
COc1cc(C2CC(C3C(=O)N(C)C(=O)N(C)C3=O)=NN2c2cc(Cl)cc(Cl)c2)cc(OC)c1OC (configuration not stated) | 93.5% | 85% | 104% | – | 94.5% | 78.2% | 99.6% | 99.7% | 107% | 88.4% | 89.1% | 103% | 103% | 84.4% | 96% | 74.2% | 89.3% | 99.3% | 88.5% | –
O=C1/C(=C\c2coc3ccccc3c2=O)c2ccccc2N1c1c(Cl)cccc1Cl | 55.4% | 90.7% | 73.7% | 68.2% | 19% | 26.6% | 27% | 55.3% | 24.6% | – | 83.8% | 60.5% | 32% | -12% (active) | 49.4% | 61.2% | 43.4% | 44.1% | – | –
Cc1ccc(-c2c3c(N)nc(-c4ccncc4)nc3nc3c2c(C)nn3-c2ccccc2)cc1 | 56.4% | 44.9% | 70.3% | – | 28.5% | 17.8% | 80.8% | 18.1% | 32.6% | 28.9% | -2.14% (active) | 21.4% | 37.8% | 95% | 11.3% | – | 44.3% | 45.6% | -7.02% (active) | –
Cc1cc(C)c2c(N)c3cccc(C)c3nc2n1 | -28.6% (active) | -10.6% (active) | 0.65% (active) | – | -1.3% (active) | -40.9% (active) | -3.97% (active) | -18.2% (active) | 2.87% (active) | -11.1% (active) | -23.3% (active) | 14.7% | 9.97% (active) | 1.7% (active) | 1.42% (active) | – | -35.1% (active) | – | -12.9% (active) | –
O=C(Nc1ccccc1S)c1ccccc1 | 93.3% | 103% | 103% | – | 98.7% | 93.8% | 109% | 119% | 111% | 86.2% | 116% | 102% | 103% | 100% | 104% | 92.8% | 101% | 125% | 109% | –
